A short description of assay [1]: antimalarial activity against Dd2 strain (AID 2302;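 active = growth inhibition above 50% at the single 2 µM test dose, taken to imply half-maximal potency below 2 µM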;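 also: 0% = DMSO untreated growth and 100% = chloroquine plus artemisinin killed control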). To be noted: P. falciparum Dd2 in RBCs, LDH growth readout, 72 h; at 2 µM; hits give high values.
A short description of assay [2]: HepG2 cytotoxicity, primary screen, cytotoxicity control for P. falciparum antimalarial project, cell-based, ATP luminescence (AID 2303;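 active = inhibition above 50%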;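 also: 0% = DMSO wells and 100% = digitonin-killed cells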). The conditions noted are these: HepG2 viability, 24-48 h, at 10 µM, hits give high values.
In assay [3] the target is L-lactate dehydrogenase (Plasmodium falciparum (isolate CDC / Honduras)) (UniProt Q27743). The assay is described as follows: PfLDH activity inhibition – cell lysate, 3D7 strain, counter-screen for P. falciparum growth inhibition project (AID 2304).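 Also: 0% = vehicle and 100% = reference inhibitor.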 The conditions noted are these: P. falciparum 3D7 crude extract, LDH APAD/NBT absorbance; at 2 µM; hits give high values.
Sequence of L-lactate dehydrogenase (Plasmodium falciparum (isolate CDC / Honduras)) (Q27743 whole entry, looked up): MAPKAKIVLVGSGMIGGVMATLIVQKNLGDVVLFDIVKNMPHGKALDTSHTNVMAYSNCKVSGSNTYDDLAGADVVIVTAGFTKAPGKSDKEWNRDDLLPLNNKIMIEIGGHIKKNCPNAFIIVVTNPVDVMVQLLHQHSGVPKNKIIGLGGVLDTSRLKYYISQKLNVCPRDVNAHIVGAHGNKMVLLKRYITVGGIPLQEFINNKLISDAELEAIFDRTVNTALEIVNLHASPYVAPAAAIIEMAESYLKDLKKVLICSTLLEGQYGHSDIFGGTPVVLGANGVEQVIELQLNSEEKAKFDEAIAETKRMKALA
The nature of assay [4]: inhibition of 3D7 malaria parasite growth – strain 3D7 (AID 2306).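 Also: 0% = DMSO wells and 100% = chloroquine plus artemisinin control wells.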 The conditions noted are these: P. falciparum 3D7 erythrocytic growth, LDH absorbance, 72 h; at 2 µM; hits give high values.
In assay [5] the target is Calcium-dependent protein kinase 1 (Plasmodium falciparum (isolate 3D7)) (UniProt P62344). The assay is described as follows: PfCDPK1 kinase inhibitors, biochemical, TCAMS library (AID 1159585; cut-off not given, nearly all actives have IC50 up to about 0.98 µM;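 also: inhibitors leave more ATP so luminescence rises with inhibition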). The conditions noted are these: recombinant PfCDPK1, Kinase-Glo ATP depletion luminescence. In general terms: In Kinase-Glo more light means more ATP remaining.
Sequence of Calcium-dependent protein kinase 1 (Plasmodium falciparum (isolate 3D7)) (P62344 whole entry, looked up): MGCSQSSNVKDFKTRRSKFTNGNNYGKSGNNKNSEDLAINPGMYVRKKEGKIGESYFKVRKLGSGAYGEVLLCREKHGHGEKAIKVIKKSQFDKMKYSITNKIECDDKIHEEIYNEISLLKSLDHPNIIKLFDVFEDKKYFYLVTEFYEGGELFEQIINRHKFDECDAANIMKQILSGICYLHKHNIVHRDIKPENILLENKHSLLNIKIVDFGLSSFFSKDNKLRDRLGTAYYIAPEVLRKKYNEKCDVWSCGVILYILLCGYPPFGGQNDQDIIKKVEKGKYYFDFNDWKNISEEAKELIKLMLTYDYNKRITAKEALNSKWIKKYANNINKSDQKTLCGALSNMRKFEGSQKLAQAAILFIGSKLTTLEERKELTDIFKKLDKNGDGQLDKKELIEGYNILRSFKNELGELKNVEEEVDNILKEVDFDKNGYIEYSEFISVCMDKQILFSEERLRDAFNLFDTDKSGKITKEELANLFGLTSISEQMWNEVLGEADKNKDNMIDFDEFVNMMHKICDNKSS
Assay [6] concerns the target Plasmodium falciparum protein kinase 6 (PK6, PF3D7_1337100) (UniProt Q8IDW1). Put plainly: PfPK6 kinase inhibitors, biochemical, TCAMS library (AID 1159586). The conditions noted are these: recombinant PfPK6, Kinase-Glo ATP depletion luminescence.
Assay [7] deals with Protein kinase 7 (PK7), Plasmodium falciparum 3D7 (PF3D7_0213400) (UniProt Q7YTF7). The assay is described as follows: inhibition of Plasmodium PK7 catalytic activity – biochemical, TCAMS antimalarial set, Kinase-Glo luminescence (AID 1159587). To be noted: recombinant PfPK7, Kinase-Glo ATP depletion luminescence.
Sequence of Protein kinase 7 (PK7), Plasmodium falciparum 3D7 (PF3D7_0213400) (Q7YTF7 1-343): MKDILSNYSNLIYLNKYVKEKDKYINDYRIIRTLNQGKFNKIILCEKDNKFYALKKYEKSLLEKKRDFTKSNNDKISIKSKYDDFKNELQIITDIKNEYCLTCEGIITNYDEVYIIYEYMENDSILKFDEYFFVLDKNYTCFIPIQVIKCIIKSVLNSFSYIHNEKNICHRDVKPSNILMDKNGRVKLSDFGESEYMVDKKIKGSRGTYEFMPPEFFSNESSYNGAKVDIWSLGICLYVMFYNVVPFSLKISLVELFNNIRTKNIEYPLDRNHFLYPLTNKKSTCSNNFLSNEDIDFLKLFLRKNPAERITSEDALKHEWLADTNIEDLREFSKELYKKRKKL
The target in assay [8] is Calcium-dependent protein kinase 4 (Plasmodium falciparum (isolate 3D7)) (UniProt Q8IBS5). The assay is described as follows: PfCDPK4 kinase inhibitors, biochemical, TCAMS library (AID 1159588; cut-off not given, nearly all actives have IC50 up to about 0.91 µM). The conditions noted are these: recombinant PfCDPK4, Kinase-Glo ATP depletion luminescence.
Sequence of Calcium-dependent protein kinase 4 (Plasmodium falciparum (isolate 3D7)) (Q8IBS5 whole entry, looked up): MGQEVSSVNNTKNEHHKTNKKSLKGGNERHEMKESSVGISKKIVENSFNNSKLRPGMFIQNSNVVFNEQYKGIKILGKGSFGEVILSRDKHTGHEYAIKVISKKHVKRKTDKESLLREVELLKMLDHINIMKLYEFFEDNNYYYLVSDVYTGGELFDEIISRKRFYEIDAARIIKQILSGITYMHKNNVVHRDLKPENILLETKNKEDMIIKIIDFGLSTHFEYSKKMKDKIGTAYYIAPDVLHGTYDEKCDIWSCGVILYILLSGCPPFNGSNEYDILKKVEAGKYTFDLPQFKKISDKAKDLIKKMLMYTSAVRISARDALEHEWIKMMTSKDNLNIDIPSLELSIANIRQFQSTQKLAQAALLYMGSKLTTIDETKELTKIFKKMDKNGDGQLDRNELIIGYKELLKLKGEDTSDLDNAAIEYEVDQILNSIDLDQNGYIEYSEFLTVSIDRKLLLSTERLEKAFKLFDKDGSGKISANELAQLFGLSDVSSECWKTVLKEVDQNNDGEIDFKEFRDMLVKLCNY

A number with no mark means an inactive call. For some assays here: Measured potencies and affinities stand elsewhere. Calls of active or inactive are those of the source. Unless noted, no rule for the calls is given here.

Sequence of Plasmodium falciparum protein kinase 6 (PK6, PF3D7_1337100) (Q8IDW1 1-305): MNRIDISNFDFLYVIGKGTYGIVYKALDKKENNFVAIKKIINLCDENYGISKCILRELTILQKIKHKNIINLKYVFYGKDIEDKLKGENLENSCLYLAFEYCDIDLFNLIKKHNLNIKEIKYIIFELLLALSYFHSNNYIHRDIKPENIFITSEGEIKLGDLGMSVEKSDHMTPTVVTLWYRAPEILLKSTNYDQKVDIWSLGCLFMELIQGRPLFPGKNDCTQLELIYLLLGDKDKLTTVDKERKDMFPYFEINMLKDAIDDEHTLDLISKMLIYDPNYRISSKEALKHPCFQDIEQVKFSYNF

`O=C(NC1CCCCC1)N(Cc1ccccc1-c1ccc(CNCCc2ccccc2)cc1)C1CCN(Cc2ccccc2)CC1`: the growth inhibition in assay [1] was 92% (active); in assay [4], 90% (active). The inhibition in assay [2] was 96% (active); in assay [3], -6%. Moreover, the result in assay [5], in assay [6], in assay [7] and in assay [8] was inactive.
Regarding `CNC(=O)NC1=NC(C)(C)N(OCc2ccc(Cl)c(Cl)c2)C(NC(=O)NC)=N1`, the growth inhibition was -3% in assay [1] and 99% (active) in assay [4]. The inhibition was 1% in assay [2] and -2% in assay [3]. Further, the outcome in assay [5], in assay [6], in assay [7] and in assay [8] was inactive.
Take `Cc1cc(CNCCCCCNCc2cccc([N+](=O)[O-])c2)ccc1O`: the growth inhibition is -2% in assay [1] and 98% (active) in assay [4]. The inhibition is 14% in assay [2] and 0% in assay [3]. Also, the outcome in assay [5], in assay [6], in assay [7] and in assay [8] was inactive.
With `OC(CNCCCCCCNCC(O)c1ccc(Cl)c(Cl)c1)c1ccc(Cl)c(Cl)c1` (configuration not stated), the growth inhibition in assay [1] is 17%; in assay [4] it was 90% (active). In addition, the inhibition was 99% (active) in assay [2] and -5% in assay [3]. Further, the outcome in assay [5], in assay [6], in assay [7] and in assay [8] was inactive.
Turning to `CN1CCCc2ccc(NC(=O)c3cc(-c4ccc(Cl)cc4)cs3)cc2C1`, the values for the growth inhibition in assay [1] and in assay [4] were 40% and 94% (active), respectively. Also, the inhibition in assay [2] is 35%; in assay [3], -2%. The outcome in assay [5], in assay [6], in assay [7] and in assay [8] was inactive.
With `COc1ccc(N2CCN(CCCN3CCN(C(=O)c4ccc(/C=C/c5ccc(Cl)c(Cl)c5)cc4)CC3)CC2)c(OC)c1`, the growth inhibition in assay [1] was 52% (active); in assay [4], 93% (active). The results for the inhibition in assay [2] and in assay [3] were 47% and -3%, respectively. Further, the result in assay [5], in assay [6], in assay [7] and in assay [8] was inactive.
Regarding `CN1CCN(CCCN(Cc2ccc(-c3ccc(CNCc4ccc5c(c4)OCO5)cc3)cc2)C(=O)Nc2ccccc2)CC1`, the results for the growth inhibition in assay [1] and in assay [4] were 77% (active) and 94% (active), respectively. Moreover, the inhibition in assay [2] is 36%; in assay [3] it was -3%. In addition, the outcome in assay [5], in assay [6], in assay [7] and in assay [8] was inactive.
Turning to `CS(=O)(=O)c1ccc2nc(-c3cc(-c4ccc(OCCN5CCOCC5)cc4)cnc3N)[nH]c2c1`, the growth inhibition is 99% (active) in assay [1] and 100% (active) in assay [4]. The inhibition in assay [2] was 43%; in assay [3], -4%. The outcome in assay [5], in assay [6], in assay [7] and in assay [8] was inactive.
Take `CC1CC(NCCCNc2cc(=O)c3ccccc3[nH]2)c2cc(Cl)c(Cl)c(Cl)c21` (configuration not stated): the growth inhibition was 69% (active) in assay [1] and 100% (active) in assay [4]. Besides, the inhibition was 0% in assay [2] and 3% in assay [3]. The result in assay [5], in assay [6], in assay [7] and in assay [8] was inactive.
Take `CN1CCC(C(=O)N(Cc2ccc(-c3ccc(CNCCc4ccc(S(C)(=O)=O)cc4)cn3)cc2)Cc2cccc(F)c2)CC1`: the results for the growth inhibition in assay [1] and in assay [4] were 90% (active) and 98% (active), respectively. For the same compound, the inhibition was 10% in assay [2] and -4% in assay [3]. Also, the result in assay [5], in assay [6], in assay [7] and in assay [8] was inactive.
For the compound `OCc1ccc(-c2cncc(Nc3ccc(F)c(Cl)c3)c2)cc1`, the growth inhibition in assay [1] is 99% (active); in assay [4] it was 92% (active). Further, the figures for the inhibition in assay [2] and in assay [3] were 2% and -2%, respectively. In addition, the outcome in assay [5], in assay [6], in assay [7] and in assay [8] was inactive.
`CC(CCc1ccccc1)NCC(O)c1ccc2c3c(cccc13)C(=O)N2C` (configuration not stated): the values for the growth inhibition in assay [1] and in assay [4] were 57% (active) and 99% (active), respectively. In addition, the inhibition in assay [2] was 37%; in assay [3], -2%. In addition, the result in assay [5], in assay [6], in assay [7] and in assay [8] was inactive.
Turning to `CCCC(C)NC[C@@H](O)[C@H](Cc1ccccc1)NC(=O)c1cc(C2CCCC2)cc(N2CCCCS2(=O)=O)c1` (some centres not stated), the figures for the growth inhibition in assay [1] and in assay [4] were 99% (active) and 98% (active), respectively. The values for the inhibition in assay [2] and in assay [3] were 8% and 3%, respectively. For the same compound, the result in assay [5], in assay [6], in assay [7] and in assay [8] was inactive.
With `COc1cc(OC)c(OC)cc1CN1CCC2(CC1)CN(Cc1ccc(Cl)c(Cl)c1)C(=O)O2`, the growth inhibition is 94% (active) in assay [1] and 90% (active) in assay [4]. Also, the inhibition in assay [2] was 8%; in assay [3] it was 3%. Moreover, the outcome in assay [5], in assay [6], in assay [7] and in assay [8] was inactive.
For `COc1ccc(Oc2ccc(Nc3ccnc4ccc(C(F)(F)F)cc34)cc2)cc1OC`, the values for the growth inhibition in assay [1] and in assay [4] were 17% and 90% (active), respectively. The inhibition in assay [2] was -2%; in assay [3], 2%. For the same compound, the outcome in assay [5], in assay [6], in assay [7] and in assay [8] was inactive.
For `Cc1cc(Cl)c(Cl)cc1NC(=O)Nc1cccc(C(F)(F)F)c1`, the growth inhibition in assay [1] was 99% (active); in assay [4], 93% (active). Besides, the values for the inhibition in assay [2] and in assay [3] were 1% and -1%, respectively. The result in assay [5], in assay [6], in assay [7] and in assay [8] was inactive.
In the case of `Cc1[nH]cnc1-c1cccc(NC(=O)c2cc3ccccc3s2)c1`, the values for the growth inhibition in assay [1] and in assay [4] were 48% and 99% (active), respectively. Besides, the inhibition was 5% in assay [2] and -5% in assay [3]. The result in assay [5], in assay [6], in assay [7] and in assay [8] was inactive.
As for `NC(N)=NN=Cc1cc([N+](=O)[O-])ccc1Sc1ccccc1CO`, the results for the growth inhibition in assay [1] and in assay [4] were -1% and 84% (active), respectively. Further, the values for the inhibition in assay [2] and in assay [3] were 25% and -2%, respectively. The result in assay [5], in assay [6], in assay [7] and in assay [8] was inactive.
Regarding `CCCC(C)c1cnc2nc(N)nc(N)c2c1C` (configuration not stated), the growth inhibition in assay [1] was 1%; in assay [4], 95% (active). The inhibition in assay [2] was 67% (active); in assay [3], 3%. Besides, the result in assay [5], in assay [6], in assay [7] and in assay [8] was inactive.

The term inhibition denotes the drop in the measured response relative to a control, in per cent.

These data come from PubChem BioAssay.
